Imprint erasure = inducers of genomic imprint erasure in mouse ES cells; AID 1948; mouse ES Peg3-LacZ reporter, beta-gal luminescence, 40 h; Potency, µM (top dose mostly 60.7 µM), inactives show at the highest dose activity change, positive = activation, most hits filed as activators; 110,000 tested, 0.02% active
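Gelatin-coated wells received 300 freshly trypsinized female ES cells with a Peg3LacZ-Neo reporter on the maternal allele, then incubated 40 hours at 37C. BetaGlo was added for 5 minutes at room temperature before a single luminescence read.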
ERK AVP inh = vasopressin-driven ERK pathway inhibition; AID 995; Potency, µM (top dose mostly 57.5 µM), for inactives: at the highest dose activity, negative = inhibition, usual class: inhibitors; 72,000 tested, 0.99% active; HEK293-V1b, vasopressin-stimulated pERK AlphaScreen; further: on the % scale 0 is the no-effect control and ±100 the full control effect; nearly all actives have a fitted effect of over 55% in size
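HEK293 cells stably expressing V1b receptor, preincubated 30 min at 37 °C with compound, then stimulated 5 min with 25 nM vasopressin. Phospho-ERK by AlphaScreen SureFire after 5 h RT; normalized to DMSO and vasopressin; AC50 by Hill fit.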
CRE-bla Fsk = CRE-bla signaling modulation under forskolin stimulation; Potency, µM (series often up to 38.2 µM), for inactives: at the highest dose activity change, negative = inhibition, hits mostly activators; 71,000 tested, 2.5% active; CHO CRE-bla reporter (cAMP response element driving beta-lactamase), forskolin EC10, beta-lactamase ratio; active means well fitted activation curve with a large enough effect in the signal ratio, with a control signal flat, not every such curve was filed as active; inconclusive means small, poorly fitted or top-dose-only effect, or effect the other way, or a change in a side signal; the % refers to the signal ratio; further: % of control where 0% means no effect
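CRE-bla CHO reporter cells treated with compound titration plus EC10 NKH 477 (water-soluble forskolin), incubated 3 h at 37 °C; CCF4 loading 2 h at room temperature, 460/530 nm emission ratio read, AC50 values derived for positive or negative modulators.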
IkB sig inh = suppresses IkB signaling in ABC-DLBCL reporter cells; ABC-DLBCL IkBa-CBG/CBR dual luciferase ratio, 4 h; response scale: scaled: untreated 0%, proteasome inhibitor 100%; Potency, µM (doses to about 57.1 µM), for the others: top-dose IkBa stabilization activation; 110,000 tested, 0.04% active; AID 445; active means well fitted curve in the direction sought with a large enough effect in the signal ratio, not every such curve was filed as active; inconclusive means small, poorly fitted or top-dose-only effect, or a change in a side signal; the % refers to the signal ratio;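 further: the direction sought is a rising ratio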
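Luminescence ratio of IκBα-fused green versus native red beetle luciferase in OCI-Ly3 cells, 4 h post-doxycycline with compound; red signal alone, scaled from basal (0%) to zero light (-100%), flagged nonspecific or cytotoxic effects.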
The depositor's hits bear a star; ! = a repeat was not active; [ ] = remark or other dose. The sample as a whole holds a higher share of hits than the screen did. Unless noted, the call rests on the fitted dose curve; in most records, active means well fitted curve in the direction sought with a large enough effect; inconclusive means small, poorly fitted or top-dose-only effect, or another doubt; inactive means no such curve, though single readings can be large; an effect the other way counts as inactive or inconclusive. Potency means the concentration at half of the fitted maximal effect.

Screening Oc1c(C(c2cccs2)N2CCOCC2)sc2ncnn12 (stereo not drawn) returned Imprint erasure -12%, CRE-bla Fsk 13µM* and IkB sig inh -5%.
`Cc1ccccc1-n1c(SCc2cc(=O)n3ccccc3n2)nc2[nH]ncc2c1=O` gave Imprint erasure -9%, ERK AVP inh -20%, CRE-bla Fsk 2µM* and IkB sig inh -2%.
For Cn1c(=O)n(CCc2ccccc2)c(=O)c2c1nc1n2CCCN1Cc1ccccc1 the results were Imprint erasure -4%, ERK AVP inh inconclusive, CRE-bla Fsk 9% and IkB sig inh 0%.
Nc1nc(N)c2nc(-c3ccccc3)c(N)nc2n1 was read as Imprint erasure -10%, ERK AVP inh 39%, CRE-bla Fsk 16µM*! and IkB sig inh inconclusive.
`CC(C)(C)OC(=O)NCCCCCc1nnc(SCC(=O)Nc2cccc(Cl)c2)o1` gave Imprint erasure -5%, ERK AVP inh 25µM*, CRE-bla Fsk inconclusive and IkB sig inh inconclusive.
CCn1c(SCC(=O)NCCOC)nc2sc3c(c2c1=O)CCCC3 was read as Imprint erasure 20%, ERK AVP inh 13%, CRE-bla Fsk 23% and IkB sig inh 0%.
`COc1ccc2cc1Oc1ccc(cc1)C[C@@H]1c3c(cc(OC)c4c3Oc3cc5c(cc3O4)CCN[C@H]5C2)CCN1C` gave Imprint erasure -37%[10.9 µM], ERK AVP inh -18%[11.5 µM], CRE-bla Fsk inconclusive and IkB sig inh -4%[11.4 µM].
`CCCCn1nc(NC(=O)c2cccc(Cl)c2)c2cc3ccccc3nc21` gave Imprint erasure -7%[10.9 µM] and IkB sig inh inconclusive.
Screening COc1ccccc1N1CCN(C(=O)COc2ccc(Cl)cc2)CC1 returned Imprint erasure 7%, ERK AVP inh 32µM*, CRE-bla Fsk -19% and IkB sig inh 4%.
Screening CC(=O)OCC(=O)[C@]12OC(C)(C)O[C@@H]1C[C@H]1[C@H]3CC=C4C[C@@H](O)CC[C@]4(C)[C@H]3CC[C@]12C returned Imprint erasure -5%[10.9 µM], ERK AVP inh 0%[11.5 µM], CRE-bla Fsk -5%[7.6 µM] and IkB sig inh -2%[11.4 µM].
`C=Cc1ccc(C=C)cc1` gave Imprint erasure 2%, ERK AVP inh 0%, CRE-bla Fsk -10% and IkB sig inh 0%.
For COC(=O)c1c(C)nc(C)c2c(=O)oc3ccccc3c12 the results were Imprint erasure 5%, ERK AVP inh 5%, CRE-bla Fsk inconclusive and IkB sig inh -3%.
Screening Cc1ccc2cc3c(NC(=O)c4ccco4)nn(C)c3nc2c1 returned Imprint erasure 1%, ERK AVP inh 8%, CRE-bla Fsk 13µM* and IkB sig inh -3%.
`COc1ccc(-c2nnc(CSc3nc4ccccc4c(=O)n3CC(C)C)o2)cc1OC` gave Imprint erasure -3%, ERK AVP inh inconclusive, CRE-bla Fsk 3.2µM* and IkB sig inh inconclusive.
COc1ccc(OC)c(-c2ccccc2/C=N/NS(=O)(=O)c2ccc(C)cc2)c1 was read as ERK AVP inh 11%[11.5 µM].
Screening Cc1ccc(-n2c(SCc3ccccc3F)nc3[nH]ncc3c2=O)cc1C returned Imprint erasure 3%[10.9 µM] and IkB sig inh -2%.
Screening CCOC(=O)c1c(-c2cccs2)csc1NC(=O)c1ccco1 returned Imprint erasure -1%, ERK AVP inh -12%, CRE-bla Fsk 12% and IkB sig inh -1%.
For COc1ccc2c(c1)c1nnc(SC)nc1n2C the results were Imprint erasure -6%, ERK AVP inh -13%, CRE-bla Fsk 2.5µM* and IkB sig inh -1%.
`CCOc1ccccc1C(=O)Nc1cc(Cl)ccc1O` gave Imprint erasure -33%, ERK AVP inh 10µM*, CRE-bla Fsk inconclusive and IkB sig inh -16%.
`COc1ccc(CNc2cc(-c3ccccc3CN(C)C)ncn2)c(OC)c1` gave Imprint erasure -7%, ERK AVP inh -2%, CRE-bla Fsk 0% and IkB sig inh 0%[11.4 µM].
`CN(C)c1ncc2nc(-c3cccs3)c(=O)n(Cc3cccs3)c2n1` gave Imprint erasure -2%, ERK AVP inh -4%, CRE-bla Fsk inconclusive and IkB sig inh -2%[11.4 µM].
Screening O=C(Nc1ccc2oc(-c3ccccc3F)nc2c1)c1ccc2c(c1)OCCO2 returned Imprint erasure -24%, ERK AVP inh 10µM*, CRE-bla Fsk -13% and IkB sig inh inconclusive.

Bioassay records deposited in PubChem BioAssay by National Center for Advancing Translational Sciences (NCATS).
